# Bioassay records as filed in PubChem BioAssay.
# An excerpt weighted towards active compounds, which were near 21% of everything screened.
# CHX counter: affects cycloheximide protein synthesis inhibition readout, counter-screen | AID 2314 | cell reporter, cycloheximide protein synthesis inhibition counterscreen | max response, % | hit rate 12% among 300,000; in the data active means max response mostly above about 13%, no sharp cut-off; inactive means mostly below about 14%; further: read at 38.3 µM for the half of the compounds with a filed dose; 0% is about no effect
# NS1 inh: blocks influenza NS1 protein function | Potency, µM (titrated, usually from 46.1 µM), for the others: at the highest dose activity, positive = more growth | hit rate 0.4% among 270,000 | AID 2326; calls by dose curve; further: potency means the concentration at half of the fitted maximal effect; actives are rising curves; nearly all actives have a fitted effect of over 50% in size
#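 S. cerevisiae expressing influenza A NS1, grown in glucose, washed, then diluted 1:100 into pH 6.0 -URA galactose medium with 23 nl compound. Growth recovery read as OD600; NS1-free strain serves as control.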
# SARS PLP yeast: inhibitors of SARS-CoV papain-like protease in yeast; hit rate 0.19% among 330,000; S. cerevisiae expressing SARS-CoV PLpro, growth rescue; AID 485353; Potency, µM (highest dose often 32.9 µM), inactives show at the highest dose activity, positive = growth rescue, hits mostly activators; calls by dose curve; further: potency means the concentration at half of the fitted maximal effect; 0% is about no effect; nearly all actives have a fitted effect of over 55% in size
# Pf growth 48h: inhibits P. falciparum growth in the first generation, 48 h; Potency, µM (top dose mostly 28.7 µM), inactives show at the top dose activity change, negative = inhibition, most hits filed as inhibitors; AID 504832; P. falciparum luciferase growth in erythrocytes, 48 h; hit rate 5.9% among 310,000; further: potency means the concentration at half of the fitted maximal effect; on the % scale 0 is the no-effect control and ±100 the full control effect
#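 Parasite viability was followed by luminescence of a genomically integrated firefly luciferase. Cultures held 0.1% parasitemia at 2% hematocrit (final), incubated under 5% CO2 at 37 C.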
# Shiga toxin inh: inhibitors of Shiga toxin in Vero cells; inhibition, % at 38.7 µM; Vero cells, Shiga toxin protein synthesis inhibition reporter; hit rate 9.2% among 290,000; in the data active means inhibition mostly above about 28%, no sharp cut-off; inactive means mostly below about 43%; further: 0% is about no effect
# Pf growth 96h: inhibits malaria parasite growth, 96 h; hit rate 6.9% among 320,000; P. falciparum luciferase reporter growth, 96 h; Potency, µM (top dose mostly 28.7 µM), without a hit: at the top dose activity change, negative = inhibition, most hits filed as inhibitors; further: potency means the concentration at half of the fitted maximal effect; on the % scale 0 is the no-effect control and ±100 the full control effect
#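 Compounds incubated with erythrocytes infected by luciferase-expressing P. falciparum (2% hematocrit, 0.05% parasitemia final) for 96 hours, 37 C in 5% CO2. Growth inhibition scored as decreased luciferase luminescence.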
# An asterisk follows results filed as active; ? = inconclusive; · = not tested or not shown. Unless noted, the call rests on the fitted dose curve; in most records, active means well fitted inhibition curve with a large enough effect; inconclusive means small, poorly fitted or top-dose-only effect, or another doubt; inactive means no such curve, though single readings can be large or run the other way.
SMILES,CHX counter,NS1 inh,SARS PLP yeast,Pf growth 48h,Shiga toxin inh,Pf growth 96h
CCOc1ccccc1C=Nc1ccccc1C(=O)Nc1ccccc1,16*,8%,-2%,10%,68*,71%
Cc1cc(C)c(S(=O)(=O)N2CCCCCC2)cc1Br,-2,-36%,-1%,-28%,-9,13%
Oc1ccc(C[C@@H]2CNCCN2CCCCC2CCCCC2)cc1,·,·,1%,?,·,?
COc1ccccc1N1CCN(Cc2ccc(O)c3ncccc23)CC1,21*,-53%,14%,2.6µM*,20,·
CC(=O)Nc1ccc(NC(=O)c2nc(S(=O)(=O)Cc3ccccc3)ncc2Cl)cc1,37*,-2%,9%,43%,94*,?
COc1cccc(CN2CCC(Oc3ccc(C(=O)N4CCCCC4)cc3)CC2)c1O,6,-6%,-2%,?,-5,-6%
COc1cc(NC(=O)c2csc(-c3ccncc3)n2)cc(C(=O)Nc2cccc(C(F)(F)F)c2)c1,1,8%,-9%,?,6,5.2µM*
CC(=O)NC(c1cc(Cl)c2cccnc2c1O)C1CC1 (configuration not stated),·,·,?,4.1µM*,·,13µM*
Cc1c(OCC(=O)NCC2CCC(C(=O)NCCCO)CC2)ccc2c(-c3ccccc3)cc(=O)oc12 (configuration not stated),10,9%,2%,?,2,?
CCOC(=O)Cn1c(S(=O)(=O)Cc2cccc(F)c2)nc(-c2ccccc2)c1-c1ccccc1,7,?,-7%,8.3µM*,9,5.9µM*
COc1ccc(Nc2c(C)cccc2C)cc1,-5,4%,-2%,0%,-10,1%
CCN(CC(=O)Nc1ccc(NC(C)=O)cc1)C(=O)/C=C/c1ccc(C)o1,·,·,-1%,-1%,·,-17%
Cc1ccc(S(=O)(=O)N2CCN(C(=O)C(Cc3ccccc3)NC(=O)c3ccccc3)CC2)cc1 (configuration not stated),·,·,-8%,?,·,8.3µM*
COc1cccc(Nc2cc(C)c3ccccc3n2)c1,25*,-11%,1%,6%,66*,?
COCCCN(Cc1ccco1)C(=O)Cn1ncc2c([nH]c3ccccc32)c1=O,-3,?,-1%,?,-9,?
Cc1nnsc1C(=O)N/N=C/c1ccc(OC(F)(F)F)cc1,23*,·,1%,?,64*,11%
CC(C)CCN1C(=O)c2ccc(C(=O)N3CCCCC3)cc2C1=O,·,·,-16%,4%,·,49%
COc1cc(C(=O)NCCCN2CCCC2=O)ccc1OCc1ccc(Cl)cc1Cl,·,·,-1%,10µM*,·,?
COc1ccccc1C1C2=C(N=c3s/c(=C/c4cccc(OCC(=O)O)c4)c(=O)n31)c1ccccc1CC2 (configuration not stated),-2,?,-14%,10µM*,-13,?
c1ccc(CN2CCC(N3CCC(N4CCCCCC4)CC3)CC2)cc1,5,27%,9%,13µM*,-21,8.3µM*
Cc1nc(-c2coc3cc(OCC(=O)O)ccc3c2=O)cs1,-2,7%,-4%,?,-16,52%
CN1CCc2ccc3c4c2[C@]1(C)Cc1cccc(c1-4)OCO3,0,·,·,·,1,·
COc1ccccc1NC(=O)c1ccc2nsnc2c1,26*,-7%,-2%,174%,107*,-1%
O=C(C1CCCN(S(=O)(=O)c2cc(Cl)ccc2Cl)C1)N1CCOCC1 (configuration not stated),-2,-8%,-8%,-2%,-6,?
Cc1c(Br)c([N+](=O)[O-])nn1CC(=O)N1CCCc2ccccc21,14,0%,2%,26%,28,2.3µM*
SMILES,CHX counter,NS1 inh,SARS PLP yeast,Pf growth 48h,Shiga toxin inh,Pf growth 96h
O=S(=O)(c1cc(F)ccc1F)N1CCC2(CC1)OCCN2S(=O)(=O)c1cccs1,·,·,-3%,?,·,?
Cc1cc(C(=O)COC(=O)CC2Sc3ccccc3NC2=O)c(C)n1-c1ccc(Br)cc1 (configuration not stated),26,?,-2%,-27%,42,?
CCCc1cnc(NCCNCC(O)COc2ccc(Cl)c(Cl)c2)nc1 (configuration not stated),-3,8%,7%,?,-2,12µM*
CCCCC(=O)O[C@]1(C(=O)CO)[C@H](C)C[C@H]2[C@@H]3CCC4=CC(=O)C=C[C@]4(C)[C@@]3(F)[C@@H](O)C[C@@]21C,-6,·,·,?,-16,?
CCOc1nc(Nc2ccccc2F)nc(OCC)n1,20*,-15%,4%,16%,10,?
Cc1ccc(-n2nnc(-c3nccs3)n2)cc1,1,-9%,-2%,49%,-17,333%
COCC(=O)c1[nH]c2ccccc2c1C,11,-47%,?,1%,-2,3.7µM*
CC(=O)N1c2ccc(S(=O)(=O)N3CCC(C(=O)Nc4cccc(Cl)c4)CC3)cc2CC1C (configuration not stated),14,?,19%,?,-8,25%
NC(=O)c1cccnc1OCC(F)(F)F,-2,5%,1%,44%,-13,1%
Cc1ccc(-c2nnc(CCC(=O)NCC3C4CC5CC(C4)CC3C5)o2)s1 (configuration not stated),52*,-5%,-1%,?,103*,-1%
CC(C)c1ccc(NC(=S)NCc2ccc3c(c2)OCO3)cc1,12,·,-14%,-17%,36,-30%
COC(=O)N/N=C/c1cc(OC)c(O)c([N+](=O)[O-])c1,92*,16%,16%,7%,77*,-2%
C/C(=N\NC(=S)NCc1ccccc1)c1ccc(C#N)cc1,-2,-2%,1%,?,-5,-2%
COc1ccccc1NC(=O)c1sc2ncn(Cc3cccc4ccccc34)c(=O)c2c1C,0,6%,-20%,12%,-11,9.3µM*
CCOc1ccccc1NC(=O)C1Cc2ccccc2CN1S(C)(=O)=O (configuration not stated),-2,-9%,1%,?,-21,12µM*
CCCn1c(-c2cccc(F)c2)nc2c1c(=O)[nH]c(=O)n2Cc1ccccc1,-1,8%,0%,-4%,18,-29%
Cc1c(NC(=O)c2ccc(S(=O)(=O)Nc3ccccc3F)cc2)c(=O)n(-c2ccccc2)n1C,·,·,1%,·,·,·
CCC1=C(OC(=O)N(CC)CC)N2C(=O)OC(=NCC3CC3)[C@]2(C)[C@H]2C1=CC[C@H]1C(=O)NC(=O)[C@H]12,-1,3%,7%,?,-7,?
COc1cccc(C(=O)Nc2nnc(SCC(=O)NC3CCCC3)s2)c1,7,2%,1%,31%,31,10%
O=C(Nc1ccc(F)cc1)C(c1ccccc1)N1CCN(S(=O)(=O)c2ccc3ccccc3c2)CC1 (configuration not stated),-1,?,-8%,13µM*,-6,0%
CCN1/C(=C\c2ccc3cc(C)ccc3[n+]2CC)Sc2cc(C)c(C)cc21,4,·,-25%,5.2µM*,2,31%
